Compounds without any hit were thinned out: in the full panel of roughly 79,000, 15% have a hit. A number with no mark means an inactive call. Activity calls are given as the source filed them. No stated cut-off is given here; in the data, active means growth inhibition above about 70%; inactive means the rest.
What was measured:
[1] = NCI Yeast Anticancer Drug Screen. Data for the rad50 strain (AID 155);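 further: 0% = growth of vehicle-only cultures of the same strain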; settings: S. cerevisiae rad50 strain growth inhibition, active compounds read high
In short: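 A DNA repair-deficient yeast mutant serves as the test organism; compound-induced growth inhibition is calculated against vehicle-treated cells.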

[2] = NCI Yeast Anticancer Drug Screen. Data for the mec2-1 strain (AID 157); settings: S. cerevisiae mec2-1 strain, active compounds read high
In short: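 mec2-1 yeast strain, carrying an alteration in DNA damage repair or cell cycle control, was exposed to compounds; growth inhibition was measured relative to vehicle-treated controls.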

[3] = NCI Yeast Anticancer Drug Screen. Data for the sgs1 mgt1 strain (AID 161);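 further: 0% = growth of cultures given vehicle only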; settings: S. cerevisiae sgs1 mgt1 strain, active compounds read high
In short: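 Growth of a repair-deficient yeast mutant was monitored after compound treatment and expressed as inhibition relative to vehicle-treated cultures.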

[4] = NCI Yeast Anticancer Drug Screen. Data for the cln2 rad14 strain (AID 165);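 further: 0% = growth equal to vehicle treated cultures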; settings: S. cerevisiae cln2 rad14 strain, active compounds read high
In short: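 Yeast carrying cln2 and rad14 alterations (cell cycle control and DNA damage repair) were exposed to compounds. Growth inhibition was measured against vehicle-treated controls.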

[5] = NCI Yeast Anticancer Drug Screen. Data for the bub3 strain (AID 167); settings: S. cerevisiae bub3 mutant strain, active compounds read high
In short: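 Inhibition values come from growth of compound-treated mutant yeast normalised to vehicle-treated controls.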

[6] = NCI Yeast Anticancer Drug Screen. Data for the mlh1 rad18 strain (AID 175); settings: S. cerevisiae mlh1 rad18 strain growth inhibition, active compounds read high
In short: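 Growth inhibition of the yeast strain was measured after compound exposure and expressed relative to vehicle-treated controls. The strain carries defined defects in DNA damage repair.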

[7] = at 5.0 µM (retest, dose inferred, filed as 0.5)
[8] = at 50.0 µM (retest, dose inferred, filed as 5.0)

Structure (SMILES)	growth inhibition [1, 7] [%]	growth inhibition [1, 8]	growth inhibition ([1]; at 50.0 µM)	growth inhibition [2, 7] [%]	growth inhibition [2, 8]	growth inhibition ([2]; at 50.0 µM)	growth inhibition [3, 7]	growth inhibition [3, 8]	growth inhibition ([3]; at 50.0 µM)	growth inhibition [4, 7] [%]	growth inhibition [4, 8]	growth inhibition ([4]; at 50.0 µM)	growth inhibition [5, 7] [%]	growth inhibition [5, 8]	growth inhibition ([5]; at 50.0 µM)	growth inhibition [6, 7] [%]	growth inhibition [6, 8]	growth inhibition ([6]; at 50.0 µM)
O=C(CN(Cc1ccccc1)Cc1ccccc1)N1CCc2c([nH]c3ccccc23)C1c1cccnc1 (configuration not stated)	29	29%	86.8% (active)	27	27%	86.5% (active)	8%	8%	84.1% (active)	19	19%	88.3% (active)	11	11%	87.5% (active)	32	32%	85% (active)
N#CC1=C(N)OC(c2ccccc2)=C(C#N)C1c1ccccc1[N+](=O)[O-] (configuration not stated)	5	5%	-8.2%	9	8%	38.1%	12%	-8%	22.7%	11	5%	72.5% (active)	-1	-4%	39.1%	2	7%	23.3%
CN(C)C(=S)SC1(CN2CCOCC2)COc2c(Cl)cc(Cl)cc2C1=O (configuration not stated)	1	97% (active)	90.4% (active)	3	96% (active)	76.2% (active)	3%	97% (active)	95.3% (active)	6	96% (active)	75% (active)	5	96% (active)	79.3% (active)	1	97% (active)	89.5% (active)
CN(C)CCCN1c2cc(Cl)ccc2Sc2ccc3ccccc3c21	3	98% (active)	99.3% (active)	3	99% (active)	99.3% (active)	3%	99% (active)	99.2% (active)	2	96% (active)	98.6% (active)	5	96% (active)	99.5% (active)	28	98% (active)	99.3% (active)
O=C(NNc1ncccn1)c1ccc(C(=O)NNc2ncccn2)cc1	-2	99% (active)	2.75%	0	100% (active)	2.1%	-3%	100% (active)	41.5%	7	99% (active)	-25.6%	3	99% (active)	-2.6%	2	99% (active)	21.4%
COC1OC2COC(c3ccccc3)OC2C(NC(=S)SCc2ccccc2)C1O (configuration not stated)	-3	98% (active)	99.4% (active)	0	98% (active)	99.3% (active)	-1%	98% (active)	99.5% (active)	3	98% (active)	99.5% (active)	0	99% (active)	99.2% (active)	7	98% (active)	99% (active)
NNC(=O)C(=O)N/N=C(/CCC(=O)NCCc1ccccc1)CC(=O)c1ccccc1	1	3%	28.5%	1	2%	3.05%	-2%	4%	9.1%	-3	1%	6.15%	0	0%	-3.3%	-2	-3%	22.6%
CN(Cc1ccccc1)CC(O)c1ccc(/C=C/c2ccc(Cl)cc2)cc1 (configuration not stated)	55	66%	86.1% (active)	38	66%	65.5%	87% (active)	92% (active)	95.9% (active)	52	64%	87.6% (active)	68	82% (active)	69.6%	56	73% (active)	86.2% (active)
COc1ccc(/C(=C/CN2CCC3CCC(C3)C2)c2ccccc2)cc1 (configuration not stated)	-3	-17%	40.9%	5	-11%	14.6%	-31%	-27%	50.8%	-6	-19%	12.9%	-3	11%	17.6%	-13	-34%	12.7%
